The list is not random: actives were taken first. Their share in the collection is about 2.8%.
PAFAH2 inh: inhibitors of human PAFAH2. Q99487. recombinant PAFAH2, FP-rhodamine activity probe, fluorescence polarization. inhibition, % at 3.39 µM. 0.99% of 340,000 active. AID 492956;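 active = inhibition above the mean over all tested compounds plus 3 SD, cut at about 30% in these data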;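 also: inhibitors block probe labeling of enzyme so polarization drops; 0% = enzyme with DMSO and 100% = wells lacking PAFAH2 protein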
PAFAH1B3 inh: PAFAH1B3 (human) inhibition | Q15102 | recombinant PAFAH1B3, FP-rhodamine probe, fluorescence polarization | inhibition, % at 3.39 µM | 0.28% of 340,000 active;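 active = inhibition above the screen-wide average of all tested compounds plus 3 SD, cut at about 25% in these data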;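 also: 0% = enzyme with DMSO only and 100% = wells lacking PAFAH1B3 protein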
Target sequence (Q15102 whole entry, looked up): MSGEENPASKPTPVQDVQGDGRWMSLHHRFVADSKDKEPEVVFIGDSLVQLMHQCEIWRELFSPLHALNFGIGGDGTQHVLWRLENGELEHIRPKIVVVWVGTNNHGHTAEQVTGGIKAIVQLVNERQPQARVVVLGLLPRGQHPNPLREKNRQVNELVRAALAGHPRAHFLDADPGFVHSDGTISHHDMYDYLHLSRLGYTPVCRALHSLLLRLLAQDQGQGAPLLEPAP
pPAFAH inh: pPAFAH (human) enzyme inhibition; Q13093; recombinant pPAFAH, FP-rhodamine probe fluorescence polarization; inhibition, % at 3.39 µM; 1.5% of 330,000 active; AID 463082;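 active = inhibition above the mean inhibition across the screen plus 3 SD, cut at about 25% in these data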;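 also: inhibitors block binding of the rhodamine activity-based probe so polarization drops; 0% = enzyme with DMSO and 100% = wells lacking pPAFAH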
PAFAH1B2 inh: inhibitors of human PAFAH1B2 | P68402 | recombinant PAFAH1B2, FP-rhodamine activity probe, fluorescence polarization | inhibition, % at 3.39 µM | 1.2% of 340,000 active;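 active = inhibition above the mean of all tested compounds plus 3 SD, cut at about 24% in these data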;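 also: 0% = enzyme with DMSO and 100% = wells lacking PAFAH1B2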
Fam108B counter: Fam108B inhibition, counter-screen for RBBP9 inhibitors. recombinant Fam108B, FP-Rh probe fluorescence polarization. inhibition, % at 9.51 µM. 0.33% of 300,000 active;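 active = inhibition above the screen mean inhibition plus 3 SD, computed separately per campaign, cut at about 18% in these data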;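 also: inhibitors lower polarization as less probe binds the enzyme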
PME-1 primary: PME-1 (human) inhibition | Q9Y570 | recombinant PME-1, FP-Rh probe fluorescence polarization | inhibition, % at 5.9 µM | 0.53% of 320,000 active;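 active = inhibition above the campaign mean of all compounds plus 3 SD, cut at about 26% in these data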;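 also: competitive labeling of PME-1 active site by serine hydrolase directed probe; 0% = PME-1 with DMSO and 100% = wells lacking PME-1 enzyme; inhibitors block probe labeling so polarization falls and inhibition rises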
Target sequence (Q9Y570 whole entry, looked up): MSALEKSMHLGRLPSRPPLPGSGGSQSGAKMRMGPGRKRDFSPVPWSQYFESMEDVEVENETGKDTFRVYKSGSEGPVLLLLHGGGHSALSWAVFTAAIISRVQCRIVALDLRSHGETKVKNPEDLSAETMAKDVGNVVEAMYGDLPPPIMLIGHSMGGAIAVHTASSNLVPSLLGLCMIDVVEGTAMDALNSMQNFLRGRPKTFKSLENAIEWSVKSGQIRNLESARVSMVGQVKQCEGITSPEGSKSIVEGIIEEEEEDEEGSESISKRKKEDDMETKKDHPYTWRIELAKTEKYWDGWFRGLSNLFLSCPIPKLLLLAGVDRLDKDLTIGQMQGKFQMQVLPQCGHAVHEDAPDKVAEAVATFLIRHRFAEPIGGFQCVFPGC
PAFAH2 FP conf: confirmation of human PAFAH2 inhibitors; 65% of 2,300 active; AID 493030; inhibition, % at 3.39 µM; shares compounds with PAFAH2 inh; recombinant PAFAH2, FP-rhodamine activity probe, fluorescence polarization;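 active = mean inhibition over three repeats above a set limit taken from the earlier primary screen, cut at about 30% in these data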;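 also: inhibitor blocks binding of rhodamine activity probe so polarization falls; 0% = enzyme with DMSO and 100% = wells lacking PAFAH2 protein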
PAFAH1B3 confirm: PAFAH1B3 (human) inhibition, confirmed. shares compounds with PAFAH1B3 inh. recombinant PAFAH1B3, FP-Rh activity-based probe, fluorescence polarization. inhibition, % at 3.39 µM. 30% of 390 active;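 active = average inhibition over triplicate runs above the hit cutoff set in the earlier primary screen, cut at about 25% in these data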;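 also: 0% = enzyme with DMSO and 100% = wells lacking PAFAH1B3 protein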
* = called active by the depositor; . = no result shown.

SMILES | PAFAH2 inh | PAFAH1B3 inh | pPAFAH inh | PAFAH1B2 inh | Fam108B counter | PME-1 primary | PAFAH1B3 confirm | others
O=C(Nc1cc(Cl)ccc1N1CCOCC1)c1cnccn1 | 0 | 0 | -4 | 4 | 2 | -13 | .
O=C(CNc1cccc(S(=O)(=O)N2CCCCCC2)c1)Nc1cccc([N+](=O)[O-])c1 | 12 | 14 | 8 | 7 | . | 9 | .
COC(=O)C1CN(C(=O)C(C)Oc2ccc(C)c(C)c2)c2ccccc2O1 (centres undefined) | -6 | 6 | 4 | 5 | 1 | 5 | .
CCOc1ccccc1N1CC(C(=O)NC2CCCCCC2)CC1=O (centres undefined) | -3 | 10 | 3 | 2 | . | . | .
Cc1ccc(N=C2NC(=O)/C(=C/c3cccnc3)S2)cc1C | 32* | 0 | 5 | 4 | -2 | 2 | . | PAFAH2 FP conf=23
CC1(c2nnc(-c3ccncc3)o2)CC(c2ccc(F)cc2)=NO1 (centres undefined) | -32 | 26* | 0 | 6 | -1 | 3 | 10
CC(=O)Nc1ccc(C(=O)OCC(=O)NCc2ccccc2)cc1 | 55* | 8 | -6 | 2 | 9 | -2 | . | PAFAH2 FP conf=46*
Cc1ccc(S(=O)(=O)CCC(=O)OCC(=O)NCc2ccc(Cl)cc2)cc1 | 1 | 4 | 5 | 9 | -1 | 1 | .
O=C(OCc1nnc(-c2ccccc2)o1)c1ccc(Cl)cc1 | 43* | 1 | 10 | 4 | 3 | 2 | . | PAFAH2 FP conf=37*
Cc1cccc(NC(=O)CN2C(=O)N/C(=C\c3ccc(-c4cccc(C(=O)O)c4)o3)C2=O)c1 | 6 | 81* | 10 | 8 | 0 | 5 | 76*
CCCCC(=O)Nc1nc(C)c(-c2csc(Nc3cc(OC)ccc3OC)n2)s1 | 0 | 14 | 22 | 3 | 15 | 25 | .
CC(C)CC(NC(=O)C(NC(=O)C1CCC(=O)N1C(=O)OCc1ccccc1)C(C)C)C(=O)N1CCCC1C(N)=O (centres undefined) | 40* | 1 | -4 | 2 | -11 | -1 | . | PAFAH2 FP conf=41*
COC(=O)c1cc2c(n1S(=O)(=O)c1ccc(C)cc1)C(=O)C(=O)c1[nH]cc(C(=O)OCc3ccccc3)c1-2 | 13 | 39* | . | 7 | . | . | 34*
COc1ccc(NS(=O)(=O)c2cccc(C(=O)NNC(=O)CNC(=O)c3ccccc3Cl)c2)cc1 | -7 | 4 | . | -4 | . | . | .
Cc1occc1C(=O)N1CCCC(N2CCN(c3cccc(Cl)c3)CC2)C1 (centres undefined) | -3 | -1 | 2 | 5 | 1 | 8 | .
CCN(CC(=O)NCc1cccs1)C(=O)c1cccc(S(=O)(=O)NCc2ccccc2)c1 | 0 | 7 | -1 | 13 | 3 | 5 | .
Cc1cccc(NC(=O)Nc2cnccn2)c1C | 1 | 4 | 8 | 4 | -3 | 2 | .
CC(C)(C)OC(=O)C[C@@H]1C/C=C\C[C@@H](CC(=O)N(CCO)Cc2ccccc2)C(=O)N[C@@H](c2ccccc2)COC1=O | -1 | 3 | -1 | 6 | . | . | .
COc1ccc(C(=O)n2nc(C)c(Br)c2C)cc1 | 31* | 4 | 5 | 4 | 0 | 8 | . | PAFAH2 FP conf=9
Cc1ccc(NC(=O)COC(=O)c2ccc3c(c2)OCO3)c(C)c1 | 26 | 4 | 6 | 6 | -2 | 3 | .
O=C(N1CCCCC1)C12CC3CC(C1)CC(C(=O)N1CCCCC1)(C3)C2 | 0 | 39* | 8 | 3 | 0 | -5 | 10
COc1cc(OC)cc(-c2c(C#Cc3ccsc3)c3cc(-c4ccc5c(c4)OCO5)ccc3n2C)c1 | 5 | 3 | 5 | -1 | . | . | .
CC(NC1=CC(=O)c2cccnc2C1=O)C(O)c1ccccc1 (centres undefined) | 15 | 56* | . | 13 | . | . | 43*
N#Cc1c(-c2ccccc2)nc(SCC(=O)NC2CCCCC2)[nH]c1=O | -4 | 5 | 1 | 8 | 0 | 0 | .
CC(=O)N(C1=C(Cl)C(=O)c2ccccc2C1=O)C1CCCCC1 | 5 | 33* | 1 | 4 | 4 | 9 | 18
SMILES | PAFAH2 inh | PAFAH1B3 inh | pPAFAH inh | PAFAH1B2 inh | Fam108B counter | PME-1 primary | PAFAH1B3 confirm | others
O=C(COC(=O)c1cccs1)Nc1ccccc1[N+](=O)[O-] | 75* | -3 | 2 | 3 | 4 | 1 | . | PAFAH2 FP conf=68*
CC(C)n1c(N2CCN(C(=O)c3cccs3)CC2)nc2ccccc21 | -4 | 3 | -2 | 4 | -3 | -1 | .
CCCN(CC(=O)Nc1ccc(F)c(F)c1F)C(=O)Cc1ccc(S(=O)(=O)N2CCOCC2)s1 | -3 | 3 | 6 | 5 | . | 6 | .
Nc1ccc(C(=O)OCc2nc3ccccc3[nH]2)cc1 | 88* | 8 | 6 | 3 | 2 | 3 | . | PAFAH2 FP conf=79*
CCOC(=O)/C=C/C(=O)OCC(=O)Nc1ccc(Cl)cn1 | -2 | -1 | 2 | -6 | -3 | -6 | .
COc1ccccc1-c1nnc(SCC(=O)N2CCCC2)o1 | 6 | 5 | 5 | 7 | 0 | 4 | .
CCN(CC)c1ccc(S(=O)(=O)N2CCOCC2)cc1NC(=O)COC(=O)/C=C/c1ccco1 | 55* | -3 | . | 2 | . | . | . | PAFAH2 FP conf=42*
O=C1C=C(N(CCO)Cc2ccccc2)c2ccccc2C1=O | 20 | 44* | . | 10 | . | . | 29*
Cc1ccc(C(=O)COC(=O)c2cccc(O)c2)s1 | 10 | 0 | . | 8 | . | . | .
COc1cccc(CNC(=O)c2ccc(CS(=O)c3ccccc3)o2)c1 (centres undefined) | -1 | 4 | 1 | 3 | 4 | -2 | .
Cn1c2ccccc2c(=O)c2ccc(C#Cc3ccc(N)cc3)cc21 | -13 | 35* | 24 | 2 | 13 | 16 | 17
Cc1ccsc1C(=O)OCC(=O)NCc1ccccc1 | 34* | 8 | 8 | 0 | . | . | . | PAFAH2 FP conf=23
Cc1nc2ccc(C(=O)N/N=C/c3cc([N+](=O)[O-])ccc3O)cc2[nH]1 | 1 | 27* | 13 | 7 | 4 | -7 | 24
Cc1ccc(C(=O)O/N=C/C2=C(Cl)c3ccccc3CC2)cc1 | 38* | 3 | 1 | 4 | 1 | -3 | . | PAFAH2 FP conf=70*
CN(C)c1ccc(NC2=C(Cl)C(=O)c3ccccc3C2=O)cc1 | 15 | 39* | 15 | 24 | 9 | 14 | 23
COc1ccc(C(=O)OCC(=O)c2c(N)n(C)c(=O)n(C)c2=O)c(OC)c1OC | 4 | 26* | -4 | 5 | . | . | 9
COc1ccc(OC)c(/C=C/C(=O)Oc2ccc(C(C)=O)cc2)c1 | 18 | 2 | 6 | 0 | -2 | 6 | .
CN=c1sc2c(n1C)C(=O)c1ccccc1C2=O | 14 | 42* | . | 13 | . | . | 29*

Screening data: PubChem BioAssay, The Scripps Research Institute Molecular Screening Center
